This is an account of results in PubChem BioAssay (EPA / NIEHS).

The structures appear in SMILES notation. Results filed as inconclusive are left out. Calls of active or inactive are those of the source. The calls were made as follows, unless noted: active = hit-call score of the fitted dose curve at least 0.9, where 1 is the maximum; inactive = score below 0.9.

As a reminder, the AC50 is the midpoint of the concentration-response curve, whichever way the signal moves.

Assay [1] can be described thus: ATG_PBREM_CIS: Attagene CIS-FACTORIAL HepG2 Assay for human Phenobarbital-responsive Enhancer Module (PBREM) (AID 2282955). The conditions noted are these: HepG2 PBREM cis-reporter, Attagene multiplexed transcription; actives raise or lower the signal. A digest of the protocol: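 Fluorescence of labelled reporter cDNA fragments, resolved by capillary electrophoresis, gives mRNA induction in transfected HepG2 cells treated for 24 h; DMSO serves as negative control and baseline.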

For assay [2], the target named is Paired box protein Pax-6 (Homo sapiens) (UniProt P26367). Description: ATG_Pax6_CIS: Attagene CIS-FACTORIAL HepG2 Assay for human Paired Box 6 (PAX6) (AID 2282956). The following applies: HepG2 CIS-FACTORIAL PAX6 reporter transcription, RNA readout; actives raise or lower the signal. In outline:
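Multiplexed cis-reporter HepG2 system; 24 h treatment; reporter mRNA read by RT-PCR/CE fluorescence; bidirectional fit vs DMSO.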

The nature of assay [3]: ATG_PXRE_CIS: Attagene CIS-FACTORIAL HepG2 Assay for human Pregnane X Receptor Element (PXRE) (AID 2282957). The conditions noted are these: HepG2 Attagene CIS-FACTORIAL PXRE reporter, mRNA; actives raise or lower the signal. A digest of the protocol: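 Multiplexed cis-reporter assay in transiently transfected human HepG2 cells; 24 h chemical exposure. Reporter transcripts quantified by RT-PCR with fluorescent labeling and capillary electrophoresis.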

The nature of assay [4]: ATG_PPRE_CIS: Attagene CIS-FACTORIAL HepG2 Assay for human Peroxisome Proliferator-activated Response Element (PPRE) (AID 2282958). The conditions noted are these: HepG2 PPRE cis-element reporter, Attagene transcription factor profiling; actives raise or lower the signal. A digest of the protocol: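 Cells are first transfected transiently with the multiplexed reporter library, then dosed for 24 h. Total RNA is reverse-transcribed, amplified, fluorescently end-labeled and HpaI-cut before capillary electrophoresis; activity is fitted bidirectionally against DMSO controls.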

Assay [5] is described as follows: ATG_RORE_CIS: Attagene CIS-FACTORIAL HepG2 Assay for human RAR-related Orphan Receptor Element (RORE) (AID 2282959). The conditions noted are these: HepG2 Attagene cis-factorial RORE reporter, mRNA; actives raise or lower the signal. A digest of the protocol: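 Cells were HepG2 carrying transfected cis-regulated reporter constructs, dosed for 24 hours. Total RNA was reverse-transcribed and reporter cDNA amplified, fluorescently labeled and sized by capillary electrophoresis. Activity was fitted bidirectionally relative to DMSO.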

The nature of assay [6]: ATG_Sox_CIS: Attagene CIS-FACTORIAL HepG2 Assay for human SRY-box transcription factor (SOX) (AID 2282960). The following applies: HepG2 Attagene cis-factorial SOX reporter, mRNA; actives raise or lower the signal. A digest of the protocol:
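Transient MRTU transfection of HepG2; 24 h compound incubation; TriZol RNA, oligo(dT) RT, PCR, 6-FAM primer extension, HpaI cut, CE. Bidirectional fit, DMSO = baseline.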

Assay [7] deals with Transcription factor Sp1 (Homo sapiens) (UniProt P08047). Description: ATG_Sp1_CIS: Attagene CIS-FACTORIAL HepG2 Assay for human Specificity Protein 1 (Sp1) (AID 2282961). The following applies: HepG2 Sp1 cis-reporter transcription, actives raise or lower the signal. A digest of the protocol:
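Endogenous Sp1 activity was gauged in human liver HepG2 cells bearing transfected reporter units under a cis-regulating promoter. After 24 h dosing, reporter mRNA was quantified by RT-PCR with capillary electrophoresis, and activity fitted bidirectionally versus DMSO.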

Assay [8] can be described thus: ATG_SREBP_CIS: Attagene CIS-FACTORIAL HepG2 Assay for human Sterol Regulatory Element Binding (SREBP) (AID 2282962). The following applies: HepG2 Attagene cis-factorial SREBP reporter, mRNA; actives raise or lower the signal. A digest of the protocol:
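mRNA induction of transfected cis-promoter reporters in HepG2 cells, 24 h post-dose. Detection: RT-PCR with 6-FAM-labelled products, HpaI digest, capillary electrophoresis. DMSO served as negative control and baseline.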

In assay [9] the target is Signal transducer and activator of transcription 3 (Homo sapiens) (UniProt P40763). Description: ATG_STAT3_CIS: Attagene CIS-FACTORIAL HepG2 Assay for human Signal Transducer and Activator of Transcription 3 (STAT3) (AID 2282963). The following applies: HepG2, Attagene cis-factorial STAT3 reporter transcription; actives raise or lower the signal. In outline:
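HepG2 cells transiently transfected with multiple cis-element-driven reporter units report endogenous transcription factor activity. After 24 h compound exposure, reporter mRNA is measured by RT-PCR, 6-FAM labelling, HpaI digestion and capillary electrophoresis. Fitted bidirectionally versus DMSO.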

Assay [10] can be described thus: ATG_TA_CIS: Attagene CIS-FACTORIAL HepG2 Assay for human TA Basal Promoter (AID 2282964). The conditions noted are these: HepG2 Attagene CIS-factorial TA basal promoter reporter; actives raise or lower the signal. In outline:
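Background internal-marker endpoint from a 52-component HepG2 cis-reporter panel. Cells treated 24 h; reporter transcripts quantified via RT-PCR and CE fluorescence against DMSO baseline.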

A short description of assay [11]: ATG_TCF_b_cat_CIS: Attagene CIS-FACTORIAL HepG2 Assay for human T-Cell-Factor with beta-catenin (TCF/b-cat) (AID 2282965). The conditions noted are these: HepG2 TCF/beta-catenin cis-reporter transcription, actives raise or lower the signal. In outline:
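Cells of the HepG2 line carry transiently transfected reporter units whose promoters respond to endogenous factors. Twenty-four hours post-dosing, reporter mRNA induction is measured by fluorescent RT-PCR and capillary electrophoresis, with DMSO as baseline.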

The nature of assay [12]: ATG_TAL_CIS: Attagene CIS-FACTORIAL HepG2 Assay for human TAL Basal Promoter (AID 2282966).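 Also: background control endpoint measuring basal TAL promoter reporter mRNA not a specific factor.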 The conditions noted are these: HepG2 Attagene cis-factorial TAL promoter reporter; actives raise or lower the signal. In outline: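 Steps: transfect HepG2 with multiple reporter transcription units; dose 24 h; isolate RNA, reverse-transcribe, PCR-amplify, label with 6-FAM, digest with HpaI; resolve by capillary electrophoresis. Bidirectional fitting against DMSO baseline.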

Assay [13] is described as follows: ATG_TGFb_CIS: Attagene CIS-FACTORIAL HepG2 Assay for human Transforming Growth Factor (TGF) (AID 2282967). The conditions noted are these: HepG2 Attagene CIS TGFb reporter, mRNA transcription; actives raise or lower the signal. A digest of the protocol:
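Liver HepG2 line, cis-factorial reporter panel, 24 h dosing. Quantitation: RT-PCR products labeled with 6-FAM, cut with HpaI, resolved by capillary electrophoresis; DMSO-referenced bidirectional analysis.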

Assay [14] in a line: ATG_VDRE_CIS: Attagene CIS-FACTORIAL HepG2 Assay for human Vitamin D Receptor Element (VDRE) (AID 2282968). The conditions noted are these: HepG2 VDRE cis-reporter transcription, actives raise or lower the signal. In outline: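 Transiently transfected HepG2 cells carrying cis-regulated reporter transcription units were exposed for 24 h. Reporter mRNA was measured by RT-PCR with fluorescent labelling and capillary electrophoresis, and fitted in both directions against DMSO.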

The target of assay [15] is Estrogen receptor (Homo sapiens) (UniProt P03372). Description: ATG_ERa_TRANS: Attagene TRANS-FACTORIAL HepG2 Assay for human Estrogen Receptor alpha (ERa) (AID 2282970; active = hit-call score of the fitted dose curve at least 0.9, where 1 is the maximum). The following applies: HepG2 Attagene TRANS ERa GAL4 reporter, mRNA. In outline: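 Multiplexed cell-based reporter format in HepG2: chimeric ERa-Gal4 protein drives GAL4-UAS reporter transcription. Fluorescent reporter mRNA quantified by capillary electrophoresis 24 hours after dosing; endpoint fitted as signal gain against DMSO.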

Assay [16] concerns the target X-box-binding protein 1 (Homo sapiens) (UniProt P17861). Description: ATG_Xbp1_CIS: Attagene CIS-FACTORIAL HepG2 Assay for human X-box Binding Protein 1 (XBP1) (AID 2282972). The conditions noted are these: HepG2 XBP1 cis-element reporter, Attagene multiplex; actives raise or lower the signal. A digest of the protocol: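 Fluorescence-labelled cDNA fragments from reporter transcripts, separated by capillary electrophoresis, give the signal. Source: HepG2 cells transfected with promoter-driven reporter units, harvested 24 h post-dose. DMSO served as reference for bidirectional curve fitting.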

Assay [17] addresses Androgen receptor (Homo sapiens) (UniProt P10275). The assay is described as follows: ATG_AR_TRANS: Attagene TRANS-FACTORIAL HepG2 Assay for human Androgen Receptor (AR) (AID 2282973; active = hit-call score of the fitted dose curve at least 0.9, where 1 is the maximum). The conditions noted are these: HepG2 Attagene TRANS-FACTORIAL AR reporter transcription. A digest of the protocol: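 Chimeric nuclear receptor–Gal4 activity was assessed in human HepG2 hepatocytes after 24 h chemical dosing. Induced reporter mRNA was detected via labelled RT-PCR fragments on capillary electrophoresis, and gain of signal was analysed against DMSO.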

Assay [18] deals with Nuclear receptor subfamily 1 group I member 3 (Homo sapiens) (UniProt Q14994). Description: ATG_CAR_TRANS: Attagene TRANS-FACTORIAL HepG2 Assay for human Constitutive Androstane Receptor (CAR) (AID 2282969; active = hit-call score of the fitted dose curve at least 0.9, where 1 is the maximum;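 also: activators raise reporter mRNA above DMSO so AC50 marks induction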). The conditions noted are these: HepG2 Attagene TRANS-FACTORIAL CAR reporter. A digest of the protocol: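 HepG2 cells transiently transfected with GAL4-UAS reporter units; TRANS format reads activity of exogenous chimeric NR-Gal4 protein. After 24 h dosing, reporter mRNA quantified by RT-PCR, 6-FAM labelling and capillary electrophoresis; gain of signal fitted against DMSO.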

The target of assay [19] is Steroid hormone receptor ERR1 (Homo sapiens) (UniProt P11474). Description: ATG_ERRa_TRANS: Attagene TRANS-FACTORIAL HepG2 Assay for human Estrogen-Related Receptor alpha (ERRa) (AID 2282971; active = hit-call score of the fitted dose curve at least 0.9, where 1 is the maximum). The conditions noted are these: HepG2 Attagene TRANS reporter, ERRa transactivation. In outline: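 Signal gain relative to DMSO for an ERRa-Gal4 chimeric receptor, read as reporter mRNA by RT-PCR/capillary electrophoresis. Human HepG2 liver cells, transient multiplex reporter transfection, 24 h chemical exposure.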

Assay [20] can be described thus: ATG_M_19_TRANS: Attagene TRANS-FACTORIAL HepG2 Assay for M19 Transcription Factor (Internal Marker) (AID 2282974; active = hit-call score of the fitted dose curve at least 0.9, where 1 is the maximum). The following applies: HepG2 Attagene TRANS-FACTORIAL M19 internal marker reporter. In outline:
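Cells: human HepG2, transiently transfected with multiplexed reporter transcription units. Exposure: 24 h. Detection: RT-PCR of reporter mRNA with capillary electrophoresis. Analysis: gain-of-signal vs DMSO.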

Steroid hormone receptor ERR1 (Homo sapiens), sequence (P11474 whole entry, looked up, the tested form may be a part): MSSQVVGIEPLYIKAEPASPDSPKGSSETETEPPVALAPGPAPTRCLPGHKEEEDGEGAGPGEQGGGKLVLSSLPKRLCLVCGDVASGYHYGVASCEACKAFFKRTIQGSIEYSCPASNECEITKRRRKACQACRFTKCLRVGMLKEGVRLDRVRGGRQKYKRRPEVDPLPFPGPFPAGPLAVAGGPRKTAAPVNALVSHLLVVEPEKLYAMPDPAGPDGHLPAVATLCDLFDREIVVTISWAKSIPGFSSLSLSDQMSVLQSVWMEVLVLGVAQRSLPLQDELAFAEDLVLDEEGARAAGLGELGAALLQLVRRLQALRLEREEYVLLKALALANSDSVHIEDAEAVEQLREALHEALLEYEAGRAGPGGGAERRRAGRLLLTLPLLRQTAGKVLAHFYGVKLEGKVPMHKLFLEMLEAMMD
Paired box protein Pax-6 (Homo sapiens), sequence (P26367 whole entry, looked up): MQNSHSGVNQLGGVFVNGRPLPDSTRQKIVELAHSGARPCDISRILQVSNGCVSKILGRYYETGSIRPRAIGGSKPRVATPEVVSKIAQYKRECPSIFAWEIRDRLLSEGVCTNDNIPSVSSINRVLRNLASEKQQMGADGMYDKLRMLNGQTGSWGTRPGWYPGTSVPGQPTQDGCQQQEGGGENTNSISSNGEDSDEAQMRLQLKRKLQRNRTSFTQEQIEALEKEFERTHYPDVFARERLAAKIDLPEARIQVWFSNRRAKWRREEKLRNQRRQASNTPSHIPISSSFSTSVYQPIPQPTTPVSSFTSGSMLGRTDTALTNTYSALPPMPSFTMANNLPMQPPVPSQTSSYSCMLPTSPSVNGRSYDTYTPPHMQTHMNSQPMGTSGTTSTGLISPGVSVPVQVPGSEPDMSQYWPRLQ
Signal transducer and activator of transcription 3 (Homo sapiens), sequence (P40763 whole entry, looked up): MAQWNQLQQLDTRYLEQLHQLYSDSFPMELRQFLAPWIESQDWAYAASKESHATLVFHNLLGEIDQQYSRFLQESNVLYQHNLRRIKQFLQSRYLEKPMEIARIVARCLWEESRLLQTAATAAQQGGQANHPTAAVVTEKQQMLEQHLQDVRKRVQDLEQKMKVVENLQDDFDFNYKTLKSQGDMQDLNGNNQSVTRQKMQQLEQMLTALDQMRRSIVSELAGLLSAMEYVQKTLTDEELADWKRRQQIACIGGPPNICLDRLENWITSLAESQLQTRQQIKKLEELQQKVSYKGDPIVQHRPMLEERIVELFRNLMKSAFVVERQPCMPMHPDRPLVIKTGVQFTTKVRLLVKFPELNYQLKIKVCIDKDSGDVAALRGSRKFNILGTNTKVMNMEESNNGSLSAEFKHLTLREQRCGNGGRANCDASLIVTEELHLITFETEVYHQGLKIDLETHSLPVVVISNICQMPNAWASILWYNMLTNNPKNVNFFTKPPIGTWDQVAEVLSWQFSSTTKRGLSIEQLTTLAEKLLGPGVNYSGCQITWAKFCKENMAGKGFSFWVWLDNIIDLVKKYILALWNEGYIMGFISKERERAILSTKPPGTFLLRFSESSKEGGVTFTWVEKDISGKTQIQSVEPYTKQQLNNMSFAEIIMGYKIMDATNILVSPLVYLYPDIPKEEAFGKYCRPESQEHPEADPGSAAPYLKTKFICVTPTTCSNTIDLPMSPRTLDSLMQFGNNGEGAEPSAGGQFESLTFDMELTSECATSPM
Nuclear receptor subfamily 1 group I member 3 (Homo sapiens), sequence (Q14994 whole entry, looked up, the tested form may be a part): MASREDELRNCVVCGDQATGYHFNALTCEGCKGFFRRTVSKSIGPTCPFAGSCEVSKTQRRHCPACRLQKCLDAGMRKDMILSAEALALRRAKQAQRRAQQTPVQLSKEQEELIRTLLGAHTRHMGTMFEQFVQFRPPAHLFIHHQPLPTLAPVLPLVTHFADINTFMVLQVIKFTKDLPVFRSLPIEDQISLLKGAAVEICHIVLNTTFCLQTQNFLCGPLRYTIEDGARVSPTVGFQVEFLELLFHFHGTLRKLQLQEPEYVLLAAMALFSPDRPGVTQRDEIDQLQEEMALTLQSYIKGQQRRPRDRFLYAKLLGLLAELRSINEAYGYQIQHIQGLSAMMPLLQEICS
Estrogen receptor (Homo sapiens), sequence (P03372 whole entry, looked up, the tested form may be a part): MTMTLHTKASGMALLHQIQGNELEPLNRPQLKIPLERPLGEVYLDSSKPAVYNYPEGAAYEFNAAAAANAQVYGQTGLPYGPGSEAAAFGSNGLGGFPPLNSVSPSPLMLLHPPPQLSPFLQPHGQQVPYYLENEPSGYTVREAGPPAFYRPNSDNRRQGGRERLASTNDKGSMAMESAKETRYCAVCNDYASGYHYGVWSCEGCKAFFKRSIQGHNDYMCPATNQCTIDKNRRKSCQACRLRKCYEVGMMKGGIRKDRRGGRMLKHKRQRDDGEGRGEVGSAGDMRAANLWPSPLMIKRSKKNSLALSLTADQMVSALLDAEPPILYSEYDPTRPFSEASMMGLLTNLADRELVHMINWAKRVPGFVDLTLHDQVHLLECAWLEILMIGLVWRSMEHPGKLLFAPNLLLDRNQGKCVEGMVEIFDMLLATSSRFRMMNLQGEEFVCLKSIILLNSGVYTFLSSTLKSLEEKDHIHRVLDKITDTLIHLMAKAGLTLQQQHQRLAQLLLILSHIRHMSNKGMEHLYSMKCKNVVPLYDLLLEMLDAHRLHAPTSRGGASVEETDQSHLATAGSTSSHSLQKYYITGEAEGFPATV
Transcription factor Sp1 (Homo sapiens), sequence (P08047 whole entry, looked up): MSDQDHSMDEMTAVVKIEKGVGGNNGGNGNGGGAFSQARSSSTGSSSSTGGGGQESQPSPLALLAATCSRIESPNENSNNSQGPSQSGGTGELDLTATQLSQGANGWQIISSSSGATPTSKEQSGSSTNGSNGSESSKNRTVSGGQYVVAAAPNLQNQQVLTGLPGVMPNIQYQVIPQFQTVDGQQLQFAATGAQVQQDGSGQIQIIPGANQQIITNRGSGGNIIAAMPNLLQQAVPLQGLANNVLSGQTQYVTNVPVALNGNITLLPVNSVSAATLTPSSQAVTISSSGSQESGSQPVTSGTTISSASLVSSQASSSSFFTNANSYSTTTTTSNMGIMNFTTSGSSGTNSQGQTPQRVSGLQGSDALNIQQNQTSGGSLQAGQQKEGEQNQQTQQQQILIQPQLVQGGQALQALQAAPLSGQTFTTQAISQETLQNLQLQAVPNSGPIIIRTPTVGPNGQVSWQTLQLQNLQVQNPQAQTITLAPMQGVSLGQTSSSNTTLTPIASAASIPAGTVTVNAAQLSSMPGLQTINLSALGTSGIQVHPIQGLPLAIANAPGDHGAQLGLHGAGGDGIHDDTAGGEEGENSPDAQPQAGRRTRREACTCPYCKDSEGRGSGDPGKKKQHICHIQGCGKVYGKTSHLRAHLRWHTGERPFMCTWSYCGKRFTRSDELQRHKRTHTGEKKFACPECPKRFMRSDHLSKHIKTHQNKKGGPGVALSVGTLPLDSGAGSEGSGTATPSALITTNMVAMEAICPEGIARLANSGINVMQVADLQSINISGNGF
X-box-binding protein 1 (Homo sapiens), sequence (P17861 whole entry, looked up, the tested form may be a part): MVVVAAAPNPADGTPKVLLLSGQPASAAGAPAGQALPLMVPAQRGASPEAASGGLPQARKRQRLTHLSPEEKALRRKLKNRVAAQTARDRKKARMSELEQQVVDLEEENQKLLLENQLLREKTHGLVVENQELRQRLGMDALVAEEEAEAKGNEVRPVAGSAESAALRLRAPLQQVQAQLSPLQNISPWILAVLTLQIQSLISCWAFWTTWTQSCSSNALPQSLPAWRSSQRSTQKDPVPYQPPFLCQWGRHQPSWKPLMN
Androgen receptor (Homo sapiens), sequence (P10275 whole entry, looked up, the tested form may be a part): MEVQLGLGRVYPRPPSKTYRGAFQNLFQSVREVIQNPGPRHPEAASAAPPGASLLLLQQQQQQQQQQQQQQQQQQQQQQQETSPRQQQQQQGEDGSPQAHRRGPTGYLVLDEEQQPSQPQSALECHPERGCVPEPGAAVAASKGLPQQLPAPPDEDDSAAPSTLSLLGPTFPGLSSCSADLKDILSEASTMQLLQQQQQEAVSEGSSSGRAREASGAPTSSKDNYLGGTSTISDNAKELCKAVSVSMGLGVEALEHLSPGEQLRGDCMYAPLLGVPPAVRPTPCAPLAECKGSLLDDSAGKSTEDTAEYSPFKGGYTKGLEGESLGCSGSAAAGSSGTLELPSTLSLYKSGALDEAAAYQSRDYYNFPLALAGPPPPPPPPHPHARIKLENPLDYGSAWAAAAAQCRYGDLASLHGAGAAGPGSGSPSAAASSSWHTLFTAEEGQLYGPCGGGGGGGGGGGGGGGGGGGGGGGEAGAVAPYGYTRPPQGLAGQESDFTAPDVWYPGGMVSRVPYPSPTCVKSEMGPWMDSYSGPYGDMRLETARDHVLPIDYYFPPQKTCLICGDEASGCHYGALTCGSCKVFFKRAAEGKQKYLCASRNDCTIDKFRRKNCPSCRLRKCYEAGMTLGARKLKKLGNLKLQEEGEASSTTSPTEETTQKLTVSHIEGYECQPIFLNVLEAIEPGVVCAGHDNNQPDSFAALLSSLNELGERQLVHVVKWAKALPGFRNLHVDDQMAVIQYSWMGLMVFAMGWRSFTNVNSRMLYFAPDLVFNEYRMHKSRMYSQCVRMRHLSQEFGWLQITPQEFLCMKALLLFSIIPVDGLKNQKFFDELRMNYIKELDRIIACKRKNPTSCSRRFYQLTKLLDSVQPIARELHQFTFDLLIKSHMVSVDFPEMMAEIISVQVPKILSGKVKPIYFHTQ

For the compound `CC(C)CBr`, the result in [1], in assay [2], in assay [3], in [4], in [5] and in assay [6] was inactive. Besides, the compound was called inactive in assay [7], in assay [8], in assay [9], in assay [10], in assay [11] and in [12]. Also, the call in [13], in [14], in assay [15], in assay [16] and in [17] was inactive.
For the compound `CCOP(=S)(OCC)SCn1nnc2ccccc2c1=O`, the concentration at half-maximal activity (AC50) in assay [1] is 1.32 µM (active); in assay [3], 0.673 µM (active); in assay [14] it was 1.61 µM (active); in assay [15] it was 3.08 µM (active). Also, the result in assay [2], in [4], in [5], in [6], in assay [7] and in assay [8] was inactive. Moreover, the compound was called inactive in assay [9], in assay [10], in assay [11], in assay [12], in [13] and in assay [18]. For the same compound, the compound was classed as inactive in [19], in [16] and in [20].
Take `c1ccc2c(c1)sc1ccccc12`: the outcome in assay [1], in [2], in [3], in assay [4], in assay [5] and in assay [6] was inactive. Besides, the result in assay [7], in assay [8], in assay [9], in assay [10], in [11] and in assay [12] was inactive. In addition, the compound was classed as inactive in assay [13], in assay [14], in assay [18], in [19], in assay [16] and in assay [20]. Besides, in assay [15], the AC50 was 63.7 µM (active).
With `CNC(=O)Oc1ccc(N(C)C)c(C)c1`, the outcome in [1], in assay [2], in assay [4], in assay [5], in assay [6] and in assay [7] was inactive. Further, the compound was classed as inactive in [8], in assay [9], in assay [10], in [11], in assay [12] and in assay [13]. The compound was called inactive in assay [14], in assay [18], in [15], in assay [16] and in assay [20]. Further, in assay [3], the AC50 is 38.3 µM (active).
As for `C=CC(=O)OCC(F)(F)C(F)F`, the result in assay [1], in assay [2], in assay [3], in [4], in assay [5] and in assay [6] was inactive. Also, the call in assay [7], in assay [8], in [9], in assay [10], in assay [12] and in assay [13] was inactive. Besides, the outcome in [19], in [16] and in [17] was inactive. Also, the AC50 in [11] was 89.3 µM (active); in assay [14] it was 90.3 µM (active).
As to `O=[N+]([O-])c1cc(Cl)ccc1Cl`, the result in assay [1], in assay [2], in [4], in assay [5], in assay [6] and in assay [7] was inactive. For the same compound, the outcome in assay [8], in [9], in assay [10], in assay [11], in [12] and in [13] was inactive. Also, the compound was classed as inactive in [14], in [15] and in [16]. Further, the half-maximal activity concentration (AC50) in [3] was 56.2 µM (active).
Take `Nc1cc2c3c(c1)C(c1ccccc1)=N[C@@H](NC(=O)c1cccnc1)C(=O)N3CC2`: the AC50 in assay [1] was 41.9 µM (active); in assay [3], 26.5 µM (active); in assay [5], 17.5 µM (active); in assay [8] it was 66.8 µM (active); in assay [14], 38.4 µM (active); in assay [16], 92.1 µM (active). In addition, the compound was classed as inactive in assay [2], in [4], in assay [6], in assay [7], in assay [9] and in assay [10]. The result in assay [11], in assay [12], in [13], in assay [18] and in [15] was inactive.
